Experiment [1] in a line: chitosan synthesis blockers in C. neoformans – flow cytometry, Cibacron Brilliant Red staining (AID 1347148; call rule not given here;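 note: compound exposure lasted three days at 37 degrees C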). Conditions: Cryptococcus neoformans chitosan, stronger effect = lower value; at 10 µM unless noted. A general note: Flow cytometry measures light scatter and fluorescence of single cells or particles in a stream.
A short description of experiment [2]: P. berghei load reduction in hepatocytes – cell-based, HepG2, luciferase luminescence, HepG2 viability, primary screen (AID 624349).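 Note: 100% = mean of DMSO negative control wells on the same plate.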 Conditions: P. berghei liver stage in HepG2, luciferase luminescence, concentration not given here; parasite load remaining: stronger effect = lower value; viability: measured here: HepG2 viability without parasites.
Experiment [3] is described as follows: viability loss with induced miR-34 in A549 – imaging, A549 dox-inducible miR-34, nuclei and caspase counts, primary screen (AID 1347080;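 active = compounds whose cell count with miR-34 switched on is under 0.7 times the count with it off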). As to conditions: A549 miR-34 inducible, Hoechst nuclei count, 48 h.
The nature of experiment [4]: compounds altering viability of human ES cells (AID 493140; call rule not given here;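 note: cells exposed to compounds for four days before counting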). Conditions: human embryonic stem cell survival screen; stronger effect = higher value.
In experiment [5] the target is ATP-dependent translocase ABCB1 (Homo sapiens) (UniProt P08183). Briefly: P-glycoprotein substrate transport blockade – cell-based (AID 377; in the data active = fluorescence slope change above about 50%). As to conditions: MDR1-expressing cells, fluorescent substrate accumulation slope; stronger effect = higher value; concentration not given here.
ATP-dependent translocase ABCB1 (Homo sapiens), sequence (P08183 whole entry, looked up): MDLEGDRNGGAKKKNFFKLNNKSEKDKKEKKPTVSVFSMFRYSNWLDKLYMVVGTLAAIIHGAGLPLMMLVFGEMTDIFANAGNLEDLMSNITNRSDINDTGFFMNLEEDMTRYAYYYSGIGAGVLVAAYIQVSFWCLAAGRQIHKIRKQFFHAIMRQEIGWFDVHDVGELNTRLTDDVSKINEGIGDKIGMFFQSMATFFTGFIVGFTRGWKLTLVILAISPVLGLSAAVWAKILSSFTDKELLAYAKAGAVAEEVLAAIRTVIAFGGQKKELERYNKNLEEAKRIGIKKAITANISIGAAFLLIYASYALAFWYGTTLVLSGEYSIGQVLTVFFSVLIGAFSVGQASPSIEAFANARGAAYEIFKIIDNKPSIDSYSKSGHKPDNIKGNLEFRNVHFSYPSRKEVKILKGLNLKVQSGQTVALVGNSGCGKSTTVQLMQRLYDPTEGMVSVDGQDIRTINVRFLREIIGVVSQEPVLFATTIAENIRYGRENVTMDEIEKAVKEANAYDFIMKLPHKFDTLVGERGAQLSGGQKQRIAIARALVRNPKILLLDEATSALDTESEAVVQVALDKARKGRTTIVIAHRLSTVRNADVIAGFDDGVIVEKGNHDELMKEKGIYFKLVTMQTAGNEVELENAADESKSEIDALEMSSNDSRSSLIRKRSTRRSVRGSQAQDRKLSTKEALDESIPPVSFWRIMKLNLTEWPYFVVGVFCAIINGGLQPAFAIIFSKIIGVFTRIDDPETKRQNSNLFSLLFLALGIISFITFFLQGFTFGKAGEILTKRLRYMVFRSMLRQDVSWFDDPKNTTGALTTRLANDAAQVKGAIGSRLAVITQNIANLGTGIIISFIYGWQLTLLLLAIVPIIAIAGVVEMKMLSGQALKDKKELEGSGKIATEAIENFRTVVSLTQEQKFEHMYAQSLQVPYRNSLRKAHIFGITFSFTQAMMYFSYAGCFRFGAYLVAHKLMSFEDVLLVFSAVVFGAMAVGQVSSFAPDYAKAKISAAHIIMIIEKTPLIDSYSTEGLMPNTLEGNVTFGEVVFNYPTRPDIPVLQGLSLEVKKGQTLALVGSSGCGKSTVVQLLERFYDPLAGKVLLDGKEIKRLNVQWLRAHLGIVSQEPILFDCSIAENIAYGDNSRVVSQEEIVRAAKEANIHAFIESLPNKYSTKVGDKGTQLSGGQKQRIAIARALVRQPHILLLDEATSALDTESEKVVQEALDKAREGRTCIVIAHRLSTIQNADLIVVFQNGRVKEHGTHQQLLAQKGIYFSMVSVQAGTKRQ
Experiment [6] in a line: blockers of polyQ-driven CASP3 activation – cell-based (AID 1583). As to conditions: polyglutamine-induced caspase-3 activation, cell assay; stronger effect = higher value;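 tested at 10 µM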.
Experiment [7] is described as follows: yeast 75Q aggregation reduction – 75Q-TubU reporter (AID 1593). As to conditions: Yeast 75Q polyglutamine aggregation reporter.
The nature of experiment [8]: restoration of touch response, mutant HTT neurons – whole organism, C. elegans mechanosensory neurons, N-terminal huntingtin (AID 1599). As to conditions: C. elegans polyQ-huntingtin mechanosensory neurons, stronger effect = higher value.
Experiment [9] is described as follows: blockers of cytochrome c efflux from mitochondria – biochemical, purified mitochondria (AID 1603).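 Note: mouse liver mitochondria challenged with calcium chloride; signal normalized to the plate average as 100%.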 As to conditions: stronger effect = lower value.
Experiment [10] can be described thus: polyglutamine aggregate formation blockers (AID 1604). As to conditions: polyglutamine-induced protein aggregation inhibition assay; stronger effect = higher value; tested at 2.5 µM.
Experiment [11] in a line: glutamate transport activators, MN-1 cells, MN-1 cell line (AID 1612).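 Note: tested at 1 µM final; 0% = mean of DMSO vehicle wells on each plate; positive means more glutamate uptake than control and negative means less.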 As to conditions: MN-1 motor neuron cells, stronger effect = higher value.
Experiment [12] in a line: GFP-Q80 aggregate reduction, neuronal-like cells, cell-based, NGF-treated PC12, GFPQ80 (AID 1614).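 Note: lower means fewer inclusions and 0 means no inclusions at all.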 As to conditions: PC12 NGF-treated GFP-polyQ80 inclusion reduction.
A short description of experiment [13]: 75Q-TubH aggregate inhibition, S. cerevisiae, yeast (AID 1616). As to conditions: S. cerevisiae 75Q-TubH polyglutamine aggregation suppression; stronger effect = higher value.
Experiment [14] is described as follows: compounds altering circadian rhythm period length – cell-based, LOPAC library, luminescence reporter (AID 2774; call rule not given here;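 note: values are relative to mean of DMSO wells on each plate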). Conditions: circadian reporter cells, at 7 µM, actives lie on both sides.
For experiment [15], the system named is Hepatitis C virus NS3 helicase. Briefly: blockers of NS3h binding to ssDNA – biochemical, fluorescence polarization, LOPAC1280 library, primary screen (AID 687035; in the data active = inhibition above about 37%). Conditions: Purified HCV NS3 helicase, Cy5-dT15 ssDNA binding fluorescence polarization; stronger effect = higher value; concentration not given here.
Experiment [16] is described as follows: compounds altering Cy5-DNA-NS3h complex signal – biochemical, LOPAC1280, artefact control for HCV NS3 helicase inhibitor project (AID 687037; call rule not given here). Conditions: Cy5-DNA-NS3h complex fluorescence interference counterscreen.
Experiment [17] deals with NAD(+) hydrolase SARM1 (Homo sapiens) (UniProt Q6SZW1). In words: blocking NAD cleavage by SARM1 SAM-TIR – cell lysate, NAD-Glo luminescence (AID 1508614;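 active = compound whose remaining NAD level is above about 45 nM, limit read from the data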;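 note: higher remaining NAD means stronger inhibition of SARM1 NADase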). As to conditions: SAM-TIR HEK293T lysate NADase, at 1 µM, stronger effect = higher value.
NAD(+) hydrolase SARM1 (Homo sapiens), sequence (Q6SZW1 whole entry, looked up, the tested form may be a part): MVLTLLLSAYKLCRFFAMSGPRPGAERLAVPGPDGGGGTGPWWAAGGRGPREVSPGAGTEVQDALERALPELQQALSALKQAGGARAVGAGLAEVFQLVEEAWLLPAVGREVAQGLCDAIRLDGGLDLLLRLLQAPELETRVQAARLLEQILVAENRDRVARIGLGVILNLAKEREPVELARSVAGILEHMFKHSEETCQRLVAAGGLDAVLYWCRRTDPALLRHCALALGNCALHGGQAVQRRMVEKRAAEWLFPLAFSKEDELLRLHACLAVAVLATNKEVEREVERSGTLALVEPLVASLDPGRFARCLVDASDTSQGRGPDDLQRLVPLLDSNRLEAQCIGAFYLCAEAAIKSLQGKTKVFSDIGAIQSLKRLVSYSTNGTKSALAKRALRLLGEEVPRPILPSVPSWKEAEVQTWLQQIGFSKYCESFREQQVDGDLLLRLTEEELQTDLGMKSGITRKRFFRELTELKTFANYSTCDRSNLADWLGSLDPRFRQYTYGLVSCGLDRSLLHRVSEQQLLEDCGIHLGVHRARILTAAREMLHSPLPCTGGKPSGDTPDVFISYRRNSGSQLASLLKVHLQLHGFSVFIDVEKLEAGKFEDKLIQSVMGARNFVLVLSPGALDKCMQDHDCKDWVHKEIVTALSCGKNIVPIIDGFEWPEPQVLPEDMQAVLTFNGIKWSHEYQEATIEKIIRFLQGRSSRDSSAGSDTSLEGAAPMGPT
Experiment [18] concerns the target Mitogen-activated protein kinase 7 (Homo sapiens) (UniProt Q13164). In words: Gal4-ERK5 driven luciferase induction – cell-based, HTS, primary screen (AID 1508626;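 active = luciferase signal above three times the same-plate solvent-only control wells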;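 note: luciferase driven by Gal4-ERK5 fusion binding five Gal4 sites before minimal TATA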). Conditions: HeLa Gal4-ERK5 transactivation, 18 h, at 5 µM, stronger effect = higher value.
For experiment [19], the target named is Huntingtin (Homo sapiens) (UniProt P42858). In words: mutant huntingtin aggregation blockers – QA1, dose response (AID 1584). Conditions: in vitro mutant huntingtin aggregation assay; confirmation test; at 10 µM; stronger effect = lower value.
Experiment [20] in a line: rescue of PC12 cells from polyQ htt toxicity – LDH release (AID 1610). Conditions: PC12 mutant huntingtin toxicity, final LDH at 4 uM, stronger effect = lower value.
The mark [21] stands for this setting: stronger effect = lower value, cell number ratio, induced over uninduced.
The mark [22] stands for this setting: measured here: relative caspase fold change +Dox/-Dox.
The mark [23] stands for this setting: measured here: total cells with miR-34 induction, stronger effect = lower value.
The mark [24] stands for this setting: measured here: total cells without miR-34 induction.

“And” between values parts separate entries of the source, which are not always exact repeats. Equal values may be shown once. Inconclusive results are not listed. For some assays here: Entries with a potency or affinity are not part of this list. The source made the active and inactive calls. Cut-off read from the data, not from the text of the source, unless noted: active = parasite load remaining mostly below about 12% (no sharp cut-off); inactive = mostly above about 10%.

A word on the viability: it is a read-out of living cells in per cent, often relative to untreated cells. For orientation: inhibition means the change of the read-out against control, counted positive when it falls.

Mitogen-activated protein kinase 7 (Homo sapiens), sequence (Q13164 whole entry, looked up, the tested form may be a part): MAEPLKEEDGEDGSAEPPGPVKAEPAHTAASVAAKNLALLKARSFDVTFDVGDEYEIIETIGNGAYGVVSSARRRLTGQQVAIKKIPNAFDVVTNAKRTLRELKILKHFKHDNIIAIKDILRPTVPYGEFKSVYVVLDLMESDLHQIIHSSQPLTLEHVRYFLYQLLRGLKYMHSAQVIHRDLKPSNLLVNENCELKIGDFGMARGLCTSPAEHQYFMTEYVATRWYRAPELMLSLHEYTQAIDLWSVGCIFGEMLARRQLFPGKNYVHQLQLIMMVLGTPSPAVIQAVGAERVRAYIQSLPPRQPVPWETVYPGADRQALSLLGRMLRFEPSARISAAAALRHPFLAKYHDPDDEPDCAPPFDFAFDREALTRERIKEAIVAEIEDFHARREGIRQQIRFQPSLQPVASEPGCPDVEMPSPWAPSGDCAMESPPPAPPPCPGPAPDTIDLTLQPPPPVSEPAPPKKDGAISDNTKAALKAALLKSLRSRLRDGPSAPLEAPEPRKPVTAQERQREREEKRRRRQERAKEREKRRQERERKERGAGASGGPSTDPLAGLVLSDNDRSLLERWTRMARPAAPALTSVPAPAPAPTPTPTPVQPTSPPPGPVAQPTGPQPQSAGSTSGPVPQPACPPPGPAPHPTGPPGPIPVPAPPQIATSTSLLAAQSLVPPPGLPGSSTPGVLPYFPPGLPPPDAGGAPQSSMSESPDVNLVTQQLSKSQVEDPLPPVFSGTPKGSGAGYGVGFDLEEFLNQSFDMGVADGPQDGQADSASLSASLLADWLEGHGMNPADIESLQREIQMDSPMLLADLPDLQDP

As to `C=C1[C@@H](C)[C@H]2[C@H](Cc3ccccc3)NC(=O)[C@]23[C@H](OC(C)=O)/C=C/[C@](C)(O)C(=O)[C@@H](C)C/C=C/[C@H]3[C@@H]1O`, the fold fluorescence in experiment [1] was 11.8 [at 98.5 µM] (inactive).

Turning to `CO[C@H](C)C(O)(C(=O)OCC1=CCN2CC[C@H](O)[C@@H]12)C(C)C` (stereo not given in full), in experiment [2], the parasite load remaining is 69.7% (inactive). Besides, the viability in experiment [2] turned out to be 101%. For the same molecule, the fold change in experiment [3] (setting [21]) was 0.879 (inactive); in [3] (setting [22]), 1.23. In addition, the cell count came out at 8290 in [3] (setting [23]) and 9440 in experiment [3] (setting [24]).

For the molecule `CC[C@H]1CN2CCC1C[C@H]2[C@H](O)c1ccnc2ccc(OC)cc12` (stereo not given in full), in [4], the survival is 6.08 (inactive). In addition, in experiment [2], the parasite load remaining is 83.6% (inactive) and 51.6% (inactive). Besides, the viability in experiment [2] is 106% and 80.9%. Besides, the fold change in [3] (setting [21]) was 0.867 (inactive); in experiment [3] (setting [22]), 1.17. Besides, the cell count in experiment [3] (setting [23]) was found to be 8140; in experiment [3] (setting [24]), 9390.

As to `CO[C@H]1C=C2CCN(C)[C@H]2C2c3cc4c(cc3C(=O)O[C@@H]21)OCO4` (stereo not given in full), the parasite load remaining in [2] was 64.2% (inactive). Moreover, the viability in experiment [2] worked out at 100%. Further, the fold change in experiment [3] (setting [21]) is 0.936 (inactive); in [3] (setting [22]), 0.836. The cell count came out at 9140 in experiment [3] (setting [23]) and 9770 in [3] (setting [24]).

On to `CC(=O)O[C@H]1C[C@H](O[C@H]2[C@@H](O)C[C@H](O[C@H]3[C@@H](O)C[C@H](O[C@H]4CC[C@@]5(C)[C@H](CC[C@]6(C)[C@]5(C)C[C@@H](O)[C@]5(C)[C@@H](C7=CC(=O)OC7)CC[C@@]56O)C4)O[C@@H]3C)O[C@@H]2C)O[C@H](C)[C@H]1O[C@@H]1O[C@H](CO)[C@@H](O)[C@H](O)[C@H]1O`, for which the parasite load remaining in experiment [2] was 0.31% (inactive). Moreover, the viability in experiment [2] is 66.6%. The fold change in experiment [3] (setting [21]) is 0.992 (inactive); in experiment [3] (setting [22]) it was 1.14. Further, the cell count stood at 808 in [3] (setting [23]) and 815 in experiment [3] (setting [24]).

As to `CC[C@H](C)[C@H]1O[C@]2(C=C[C@@H]1C)C[C@@H]1C[C@@H](C/C=C(\C)C(O[C@H]3C[C@H](OC)C(O[C@H]4C[C@H](OC)[C@@H](O)[C@H](C)O4)[C@H](C)O3)[C@@H](C)/C=C/C=C3\CO[C@@H]4[C@H](O)C(C)=C[C@@H](C(=O)O1)[C@]34O)O2` (stereo not given in full), the fluorescence slope change in experiment [5] is 61.5% (active).

For `C=CCC1(CC(C)C)C(=O)NC(=O)NC1=O`, the inhibition in experiment [6] was -3.41%. Also, the score in experiment [7] came out at 0.97. Further, in [8], the rescue above control amounted to 1.21. In addition, in experiment [9], the cytochrome c release ratio worked out at 0.94. This molecule displayed an inhibition of aggregation in experiment [10] of 7.48%. For the same molecule, in [11], the glutamate uptake change was determined as 5.4%. The molecule also yielded an inclusion score in experiment [12] of 2. In [13], this molecule registered an aggregation suppression score of 1.15.

`C#CCN(C)[C@@H](C)Cc1ccccc1`: the period change in [14] was 0.185 h (inactive).

For `CN1CCN(C(=O)OC2c3nccnc3C(=O)N2c2ccc(Cl)cn2)CC1` (stereo not given), the period change in experiment [14] is -0.19 h (inactive).

As to `COC(=O)[C@]1(O)C[C@@H]2O[C@@]1(C)n1c3ccccc3c3c4c(c5c6ccccc6n2c5c31)C(=O)NC4`, in experiment [2], the parasite load remaining is 43.2% (inactive) and the viability was determined as 53.6%.

Take `C[C@H]1C2Cc3ccc(O)cc3[C@@]1(C)CCN2CC1CC1`: the inhibition in [15] was 0% (inactive). The fluorescence ratio (interference) in experiment [16] was 1 (inactive).

Regarding `CC(=O)O[C@H]1C[C@H](O[C@H]2[C@@H](O)C[C@H](O[C@H]3[C@@H](O)C[C@H](O[C@H]4CC[C@@]5(C)[C@H](CC[C@@H]6[C@@H]5C[C@@H](O)[C@]5(C)[C@@H](C7=CC(=O)OC7)CC[C@]65O)C4)O[C@@H]3C)O[C@@H]2C)O[C@H](C)[C@H]1O[C@@H]1O[C@H](CO)[C@@H](O)[C@H](O)[C@H]1O`, the remaining NAD in experiment [17] is 10 nM (inactive). The luciferase signal in [18] was 44 AU (inactive).

Regarding `C=CC[C@]1(O)CC[C@H]2[C@@H]3CCC4=CC(=O)CCC4=C3C=C[C@@]21C`, in experiment [17], the remaining NAD was 10 nM (inactive). Further, the luciferase signal in [18] was 60 AU (inactive).

In the case of `C[N+]1([O-])[C@@H]2CC[C@H]1CC(OC(=O)C(CO)c1ccccc1)C2` (stereo not given in full), the fluorescence slope change in experiment [5] is 74.3% (active). The survival in [4] is 35.2 (inactive). In experiment [2], the parasite load remaining was 113% (inactive) and the viability was 87.7%.

In the case of `CC(N)C(O)c1ccccc1` (stereo not given), the fluorescence slope change in experiment [5] was 4.9% (inactive). Also, the inhibition in experiment [6] is -49.8%. This molecule returned a score in experiment [7] of 1.3. In addition, in experiment [8], the rescue above control was -2.3. The cytochrome c release ratio in [9] worked out at 0.86. The inhibition of aggregation in experiment [10] is 86.1%. The glutamate uptake change in [11] came out at 4.9%. The inclusion score in experiment [12] stood at 2. This molecule also gave an aggregation suppression score in experiment [13] of 1.78.

On to `C[C@@]1(C(=O)O)CC[C@]2(C)CC[C@]3(C)C4=CC=C5C=C(O)C(=O)C=C5[C@]4(C)CC[C@@]3(C)[C@@H]2C1`, for which the aggregation ratio in experiment [19] worked out at 0.487. The molecule also yielded a score in experiment [7] of 1.77. Further, in experiment [9], the cytochrome c release ratio came to 3.7. Besides, the inhibition of aggregation in experiment [10] was 11.8%. Besides, the normalised LDH release in experiment [20] amounted to 0.996. In experiment [11], the glutamate uptake change was -13.4%. The same molecule yielded an aggregation suppression score in [13] of 1.23.

For the origin of these results see PubChem BioAssay.
